Assay outcomes (PubChem BioAssay)
KDM5B inh = KDM5B demethylase inhibition | KDM5B demethylase, FDH-coupled NADH fluorescence (FDH is formaldehyde dehydrogenase) | Potency, µM (titrated, usually from 57.7 µM), hits mostly inhibitors | hit rate 2.6% among 220,000; active = well fitted inhibition curve with a large enough effect; also: 0% is about no effect; nearly all actives have a fitted effect of over 70% in size
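KDM5BΔAP (200 nM final) in 50 mM HEPES pH 7.5, 0.01% Tween-20 was preincubated 10 min at RT with compound over a concentration range. Substrate mix (H3K4me3 12.5 µM, α-KG 25 µM, Fe²⁺, ascorbate, NAD⁺, FDH) was added, and NADH fluorescence change over 30 min gave dose-response curves.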
Active calls of the source: *; i = inactive. This excerpt belongs to a sample that is enriched for hits. Potency is read from the fitted curve at half-maximal effect.

SMILES	KDM5B inh
O=C(NCc1nnc2n1C(C(=O)NCc1ccncc1)CC2)c1ccccc1 (centres undefined)	i
O=C(NCC(O)c1ccccc1)c1nc(-c2cccc3[nH]ccc23)no1 (centres undefined)	i
Cc1ccc2cccc(OCCNC(=O)C3NCCc4[nH]cnc43)c2n1 (centres undefined)	14µM*
COc1cccc(-c2nc(S(=O)(=O)c3ccc(C)cc3)c(N3CCOCC3)o2)c1	i
O=C(Cc1c[nH]c2ncc(-c3ccccc3)cc12)NC1CCOCC1	28µM*
O=C(Nc1cccc(C(F)(F)F)c1)N[C@H]1[C@H](O)[C@@H](Sc2ccccc2)[C@@H]2OC[C@H]1O2	i
CCC(C)(C)NC(=O)C(c1ccc(OC)cc1)N(C(=O)CCC(=O)Nc1cc(C)on1)c1ccc2c(c1)OCCO2 (centres undefined)	i
CCc1c(C)nc2nncn2c1Nc1ccc(Cl)cc1	i
COCCNc1ccc(-c2noc([C@@H]3CCCN3Cc3ccncc3)n2)cn1	28µM*
COc1ccc(OC)c(Nc2ncncc2-c2nc(-c3ccccc3)no2)c1	i
Cc1cc(CNC(=O)COc2ccc3ccccc3c2)c2ccccc2n1	i
CNC(=O)N1CCc2c(sc3ncnc(NCCCOC)c23)C1	i
COc1ccc(OC)c(C2C=C(c3cccc(Br)c3)Nc3nnnn32)c1 (centres undefined)	i
COc1cccc(CCC(=O)NCc2nnc3cc(-c4nc(C5CC5)no4)ccn23)c1	28µM*
CCn1nccc1C(=O)N1CCC(Cc2ccc(C(N)=O)cc2)CC1	i
Cc1cnc(C(=O)NC2C[C@H]3CC[C@@H](C2)N3C(=O)CCCc2ccccc2)cn1 (some centres undefined)	i
N[C@H]1CCN2C(=O)c3cc(-c4ccccc4F)ccc3NC(=O)[C@H]12	i
COCCN1CC(C(=O)N2CCC(O)(c3ccc(F)cc3)CC2)CCC1=O (centres undefined)	i
COc1ccc(C(=O)N2CCC(n3cc(-c4nc(-c5ccccc5)no4)nn3)C2)cc1 (centres undefined)	i
Cc1noc(-c2ccc(OC3CN(C(=O)Nc4cccc(F)c4)C3)cc2)n1	i
O=c1cc(-c2ccncc2)nc(-c2ccc(CN3CC[C@@H](O)C3)cc2)[nH]1	i
CCC(C)NC(=O)Cc1csc2nc(C)c(-c3cc(C)n(-c4ccc(C)cc4C)n3)c(=O)n12 (centres undefined)	28µM*
COc1ccc(CCNC(=O)c2cc(=O)c3cc(Cl)ccc3o2)cc1OC	i
COc1ccc(C(C(=O)O)N2CCC(C(=O)N3CCCC3)CC2)c(OC)c1 (centres undefined)	i
C=CCNC(=O)c1ccccc1Nc1ccccc1	i
SMILES	KDM5B inh
CN1CC2(CCCN(Cc3ccc(-c4ccccn4)cc3)C2)OC1=O (centres undefined)	i
O=C(NC1CC1)c1ccc2nnc(-c3ccc(F)cc3)n2c1	126µM*
CCOCC(=O)N[C@@H]1CN(c2ccncn2)C[C@H]1CN(C)C	i
O=C(CCc1ncc(-c2ccccc2)o1)NCCc1ccccc1	i
O=C(NCCc1ccccc1)C1CC(=O)N(c2n[nH]c3cccc(F)c23)C1 (centres undefined)	i
CCN(C(=O)c1nn(-c2ccc(C)cc2)c(=O)c2c1c1ccccc1n2C)c1ccc(F)cc1	i
N#Cc1c(NC(=O)CSc2nccn2C2CC2)sc2c1CCCCC2	i
O=C1NC(=NC2CCCCC2)C2(CCCN(Cc3ccc(F)cc3)C2)N1c1cc(F)cc(F)c1 (centres undefined)	i
Cc1ccc(CSc2nc3c(=O)n(C)c(=O)n(C)c3n2C)cc1	i
O=C(NC1CCCCC1)N1C2CCC1CN(c1ccc(C(F)(F)F)cc1)C2	i
CCOc1ccc(OCC)c(S(=O)(=O)N2CCN(c3cccc(C)c3C)CC2)c1	i
COc1ccc(OCCNC(=O)c2cc(C3CC3)nc3ccccc23)cc1	i
Cc1ccc(-c2ccc(CCC(=O)N[C@@H]3CCOC[C@H]3OCC(=O)O)o2)cc1	28µM*
CC(=O)NC(C)c1ccc(-c2ccccc2)cc1 (centres undefined)	i
COC(CNc1nc(-c2ccccn2)nc2c1c(C)nn2C)c1cccs1 (centres undefined)	28µM*
O=C(NCc1ccc(F)cc1)c1nc(-c2cccc(C(F)(F)F)c2)c2cnccn12	28µM*
COc1ccc(OC)c(NC(=O)c2ccc3nc(C(C)C)oc3c2)c1	i
CC(=O)N1CCN(C(=O)C[C@@H]2C[C@@H](C(C)C)[C@H](CC#N)C=C2C)CC1	i
O=C(NCCc1c[nH]c2ccc(Cl)cc12)c1cccc(F)c1F	i
C[S+](=O)([O-])N1CCC(Cn2ccc3c(N4CCOCC4)nc(-c4cccc5[nH]ccc45)cc32)CC1	i
Cn1cc(CC(=O)N2CCCc3ncc(C(=O)NCc4ccccc4)cc32)c2ccccc21	i
CCn1c(SCC(=O)Nc2ccc3c(c2)n(C)c(=O)n3C)nnc1-c1ccncc1	i
CC(=O)N1CCC(Nc2cc(-c3ccc(Cl)cc3)nc3c(C)noc23)CC1	i
COc1ccc(C2Cn3nnc(-c4nc(-c5ccc(SC)cc5)no4)c3CO2)cc1 (centres undefined)	i
COCCNc1oc(-c2ccc(S(=O)(=O)N3CCCCC3)cc2)nc1C#N	i
CN1CCN(Cc2c(O)ccc3cc(-c4ccccc4)c(=O)oc23)CC1	i
CC(=O)c1cccc(NC(=O)O[C@@H]2CO[C@H]3[C@@H]2OC[C@@H]3Nc2nccc(-c3ccccc3)n2)c1	i
O=C(c1cc2c(s1)CCCCCC2)N1CCN(c2ncccn2)CC1	i
